Screening results as filed in PubChem BioAssay.
A selection: hits, their analogues and other compounds. The true share with any hit is near 5.2%.
APOBEC3A inh = human APOBEC3A DNA deaminase inhibition; P31941; recombinant A3A, FAM/TAMRA ssDNA deamination fluorescence; inhibition, % at 20 µM; 330,000 tested, 0.41% active; AID 493011;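 active = at least 40% inhibition at 20 µM here, with at most 30% in a related deaminase screen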;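 also: plate controls were A3A with DMSO for no effect and wells lacking A3A enzyme for full effect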
Target sequence (P31941 whole entry, looked up): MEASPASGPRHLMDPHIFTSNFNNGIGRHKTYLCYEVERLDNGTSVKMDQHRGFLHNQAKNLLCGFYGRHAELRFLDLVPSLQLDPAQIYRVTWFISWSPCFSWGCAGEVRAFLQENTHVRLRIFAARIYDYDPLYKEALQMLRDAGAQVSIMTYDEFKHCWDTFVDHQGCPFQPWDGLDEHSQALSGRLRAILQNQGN
APOBEC3G inh = blocks human APOBEC3G single-stranded DNA deamination; 330,000 tested, 0.28% active; inhibition, % at 20 µM; recombinant A3G, ssDNA deamination FAM/TAMRA fluorescence; Q9HC16; AID 493012;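 active = inhibition of at least 40% at 20 µM, with no more than 30% in the related APOBEC3A deaminase screen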;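 also: plate controls were DMSO wells with A3G for no effect and wells lacking A3G enzyme for full effect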
M18AAP inhibitor = blocks P. falciparum M18 aspartyl aminopeptidase; recombinant PfM18AAP, H-Glu-NHMec fluorogenic cleavage; inhibition, % at 7.35 µM; 290,000 tested, 1.2% active;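 active = inhibition above the campaign mean inhibition over all tested compounds plus 3 SD, cut at about 28% in these data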;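 also: 0% = plate median of test compound wells and 100% = 2 mM ZnCl2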
NRP1-CendR mod = alters CendR peptide binding to human NRP-1; FAM-RPARPAR peptide binding to NRP-1, fluorescence polarization; inhibition, % at 25 µM; 360,000 tested, 0.85% active; AID 602438;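 active = inhibition or corrected inhibition above about 18%, plus a signal ratio from 0.5 to 1.5, limit read from the data, passing the limit was not always enough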
CR mimetic SO = yeast age-related superoxide inhibition as caloric restriction mimetic; AID 2690; superoxide response (% of plate mean), % at 10 µM; 330,000 tested, 0.18% active; S. cerevisiae aged cells, superoxide DHE fluorescence; active compounds read low;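 active = superoxide response under a set limit, about three screen SD below normal, cut at about 65% in these data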;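 also: yeast aged for seven days with compound at 30 °C before DHE staining; 100% = average MFI of all compound-treated wells on the plate with controls excluded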
ALR H2O2 inh = inhibitors of human sulfhydryl oxidase ALR. P55789. purified ALR, DTT oxidation, H2O2 HRP-luminol luminescence. inhibition, % (concentration not given with the values). 290,000 tested, 3.8% active. AID 485317;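 active = mean replicate inhibition above about 79%, with every replicate also reaching it, limit read from the data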
Target sequence (P55789 whole entry, looked up): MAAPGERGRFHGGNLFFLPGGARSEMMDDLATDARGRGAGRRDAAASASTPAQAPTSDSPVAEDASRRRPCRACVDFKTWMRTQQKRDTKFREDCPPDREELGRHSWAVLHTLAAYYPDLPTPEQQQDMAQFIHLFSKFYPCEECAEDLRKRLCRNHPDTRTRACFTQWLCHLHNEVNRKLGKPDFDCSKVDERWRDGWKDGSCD
APOBEC3A confirm = confirmation of human APOBEC3A DNA deaminase inhibitors. shares compounds with APOBEC3A inh. recombinant A3A, ssDNA deaminase UDG fluorescence assay. inhibition, % at 20 µM. 1,400 tested, 63% active. AID 493151;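 active = inhibition reaching a set limit, 80% of the first screen's cutoff, at 20 µM in any replicate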;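 also: plate controls were DMSO wells with A3A for no effect and wells lacking A3A enzyme for full effect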
UDG ctr A3A = inhibits UDG, flagging false APOBEC3A inhibitors. 1,000 tested, under 10 active. AID 504714. UDG counterscreen, FAM/TAMRA uracil oligo fluorescence. inhibition, % at 20 µM. shares compounds with APOBEC3A inh; call rule not given here
* marks the source's active call; other numbers are inactive results; / = not tested or not shown.

SMILES | APOBEC3A inh | APOBEC3G inh | M18AAP inhibitor | NRP1-CendR mod | CR mimetic SO | ALR H2O2 inh | APOBEC3A confirm | UDG ctr A3A
CC1CCCC(C2(O)C(=O)Nc3ccccc32)C1=O (stereo unspecified) | 68* | 10 | -24 | 10 | 114 | -25 | 74* | -2
CCOc1ccccc1N=C1SCCCN1C | 47* | 22 | -9 | 3 | 92 | -3 | 73* | 1
CCN(CC)P(=O)(c1n(CC)cc[n+]1CC)N(CC)CC | 86* | 28 | 0 | 12 | 97 | -13 | 73* | -2
C[N+]1(C)[C@@H]2CC[C@H]1CC(OC(=O)C(CO)c1ccccc1)C2 (stereo partly specified) | 0 | -2 | 1 | 8 | 96 | 4 | / | /
CCCC[N+]12CCC(CC1)C(C(=O)c1cccs1)C2 (stereo unspecified) | 67* | 22 | -1 | -8 | 81 | -3 | 78* | 2
C1CCC2CCCCC2C1 (stereo unspecified) | 2 | 1 | / | -2 | 80 | 8 | / | /
C[N+]12CCC(CC1)C(C(O)(c1cccc(Cl)c1)c1cccc(Cl)c1)C2 (stereo unspecified) | 86* | 20 | -1 | 20 | 99 | -19 | 75* | 3
O=c1c2ccccc2nc(Cc2ccccc2)n1-c1ccccc1O | 6 | -5 | 1 | -11 | 96 | / | / | /
Cc1cc(C(=O)CN2CCCC2)c(C)n1-c1ccc(F)cc1 | 5 | 1 | -7 | -12 | 108 | 0 | / | /
CC(C)(C)C(=O)c1cn(CC(=O)NCc2ccco2)c2ccccc12 | 59* | 15 | 9 | -10 | 97 | -3 | 46* | -2
COc1ccc(C(=O)C23CN4CN(CN(C4)C2)C3)cc1 | 6 | -3 | 12 | -13 | 86 | -1 | / | /
CN(C)CC1CCCCC1OC(=O)Cc1ccc(Cl)c([N+](=O)[O-])c1 (stereo unspecified) | 55* | 15 | 2 | 5 | 84 | / | 74* | 1
CN1C(=O)NC(=O)/C(=C\c2ccc([N+](=O)[O-])o2)C1=O | 65* | 26 | 14 | -20 | 94 | -33 | 54* | /
Cn1c[n+](C)cc1C(O)c1ccccc1 (stereo unspecified) | 60* | 17 | 4 | 10 | 111 | -15 | 51* | -3
COc1ccc(NC(=O)N2CCC3(CC2)OCCO3)cc1OC | -6 | -10 | -2 | 4 | 99 | -13 | / | /
C[N+]1(C)C2CCC1CC(OC(=O)c1ccccc1)C2 (stereo unspecified) | 50* | 17 | 0 | -2 | 87 | -3 | 67* | 1
CCOc1c(P(=S)(N(C)C)N(C)C)c(C)nn1-c1ccccc1 | 42* | 5 | 0 | 14 | 94 | 4 | 4 | /
C[C@]12CC[C@H](O)C[C@@H]1CC[C@H]1[C@H]3CCC(=O)[C@@]3(C)CC[C@@H]12 | / | / | / | 0 | / | / | / | /
CN1CCCCC1Cc1ccccc1 (stereo unspecified) | / | / | / | 5 | / | / | / | /
CC1CN=C(Nc2ccccc2)S1 (stereo unspecified) | -6 | -7 | -12 | 3 | 137 | -2 | / | /
C[n+]1ccc(-c2ccncc2)cc1 | 74* | 25 | -10 | -3 | 136 | -2 | 77* | -3
O=C(CCC(=O)N1CCOc2ccc(Cl)cc21)N1CCC2(CC1)OCCO2 | -2 | -7 | 0 | 6 | 92 | -4 | / | /
COc1ccc(-n2c(C)cc(C(=O)C[N+]34CCN(CC3)CC4)c2C)cc1 | 59* | 10 | -12 | -6 | 95 | 35 | 70* | 2
CC(C)[N+]12CCC(CC1)C(C(O)(c1ccccc1)c1ccccc1)C2 (stereo unspecified) | / | / | -13 | 0 | 101 | 1 | 63* | /
CC1CC2(C)C(CCC3C2CCC2(C)C(OP(=O)(N4CC4)N4CC4)CCC32)CC1=O (stereo unspecified) | / | / | / | 8 | / | / | / | /
